Screens deposited in PubChem by National Center for Advancing Translational Sciences (NCATS).
Shown are actives, neighbours in structure and some others; about 2.5% of the full set was active somewhere.
Cruzain noTriton: qHTS Assay for Promiscuous and Specific Inhibitors of Cruzain (without detergent). Cruzipain (Trypanosoma cruzi), P25779. purified cruzain, Z-FR-AMC fluorescence, no detergent. Potency, µM, inactives show max response, negative = inhibition, usual class: inhibitors. actives 2.3% (n = 200,000);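 further: plate controls were enzyme without inhibitor for no effect and buffer without enzyme for full effect; nearly all actives have a fitted effect of over 40% in size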
Target sequence (P25779 123-467 limits assumed): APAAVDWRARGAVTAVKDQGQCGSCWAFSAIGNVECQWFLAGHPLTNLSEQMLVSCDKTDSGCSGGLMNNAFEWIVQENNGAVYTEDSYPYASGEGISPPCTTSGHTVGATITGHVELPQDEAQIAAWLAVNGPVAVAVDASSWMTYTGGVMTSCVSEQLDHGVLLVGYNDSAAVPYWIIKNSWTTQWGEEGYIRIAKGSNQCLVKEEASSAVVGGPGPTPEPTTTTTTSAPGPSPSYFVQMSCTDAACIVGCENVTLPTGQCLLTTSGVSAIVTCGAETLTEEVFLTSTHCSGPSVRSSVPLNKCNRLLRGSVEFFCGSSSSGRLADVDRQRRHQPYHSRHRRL
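Purified cruzain at 1.5 nM, pre-incubated 15 min with compound at room temperature in 100 mM sodium acetate pH 5.5, 5 mM DTT, 0.00005% Triton X-100. Reaction started with 2 uM Z-FR-AMC; AMC fluorescence increase over 60 s gives rate.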
Cruzain Triton: qHTS Assay for Promiscuous and Specific Inhibitors of Cruzain (with detergent) | Cruzipain (Trypanosoma cruzi), P25779 | purified cruzain, Z-FR-AMC fluorescence, 0.01% Triton | Potency, µM, for inactives: max response, negative = inhibition, actives largely listed as inhibitors | actives 0.43% (n = 200,000) | AID 1478, 2009;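 further: plate controls were neutral wells for no effect and buffer without enzyme for full effect; nearly all actives have a fitted effect of over 40% in size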
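Cruzain (1.5 nM) preincubated 15 min at RT with compound in 100 mM sodium acetate pH 5.5, 5 mM DTT, 0.01% Triton X-100. Reaction started with 2 uM Z-FR-AMC; AMC fluorescence (ex 360/em 450 nm) change over 60 s gave rate.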
An asterisk follows results filed as active. The call rests on the fitted dose curve; in most records, active means well fitted curve in the direction sought with a large enough effect; inconclusive means small, poorly fitted or top-dose-only effect, or another doubt; inactive means no such curve, though single readings can be large; an effect the other way counts as inactive or inconclusive. Potency means the concentration at half of the fitted maximal effect.

What do the screens show for `COc1cc(-c2nn3c(-c4ccccc4)nnc3s2)cc(OC)c1OC`?
Cruzain noTriton: inconclusive; Cruzain Triton: 3%

What do the screens show for `COc1ccccc1N/C(=N/c1nc(C)cc(C)n1)NC(C)=O`?
Cruzain noTriton: 2%; Cruzain Triton: 3%

Results for O=C(CSc1nnc(SCc2cccc3ccccc23)s1)N=Nc1c(O)[nH]c2ccccc12 ?
Cruzain noTriton: 7.9µM*; Cruzain Triton: -4%

What do the screens show for `O=C(Nc1nc(-c2ccc3ccccc3c2)cs1)C1CCN(S(=O)(=O)c2cccs2)CC1`?
Cruzain noTriton: 3.2µM*; Cruzain Triton: -2%

What do the screens show for `COc1ccc(-c2[nH]c(-c3ccc(C)cc3)nc2SCC(=O)NCC2CCCO2)cc1` (stereo not given)?
Cruzain noTriton: 4%; Cruzain Triton: -5%

What do the screens show for `O=C(Nc1nc(-c2ccc(Br)cc2)ns1)c1ccc(F)cc1`?
Cruzain noTriton: 1%; Cruzain Triton: -1%

What do the screens show for `CCc1cccc(-n2c(=O)c3cccnc3n2CC(=O)NCc2ccccc2Cl)c1`?
Cruzain noTriton: 4%; Cruzain Triton: 0%

Results for N[C@@H](Cc1ccccc1)c1nnc(SCc2ccccc2Cl)o1 ?
Cruzain noTriton: 18%; Cruzain Triton: 4%

How did COc1ccc2[nH]cc(CCNc3nc(-c4ccc(C(=O)N(C)C)cc4)nc4ccccc34)c2c1 do in these assays?
Cruzain noTriton: -4%; Cruzain Triton: -4%

Results for Cc1ccccc1-c1nc(CN2CCC(C(=O)NCc3ccc(F)cc3)CC2)c(C)o1 ?
Cruzain noTriton: -16%; Cruzain Triton: -2%

Results for COc1ccccc1-c1cncnc1NCCc1cnc[nH]1 ?
Cruzain noTriton: 0%; Cruzain Triton: 3%

How did COc1ccc(Cl)cc1NC(=O)CCS(=O)(=O)c1cccc2nonc12 do in these assays?
Cruzain noTriton: 0%; Cruzain Triton: 4%

How did COc1ccccc1NC(=O)C1=C(C)Nc2c(C(=O)Nc3ccc(C)cc3)cnn2C1c1cccc(OC)c1OC (stereo not given) do in these assays?
Cruzain noTriton: 0%; Cruzain Triton: -3%

Results for Cc1ccc(-c2nc3ccccc3s2)cc1NC(=S)NC(=O)/C=C/c1ccco1 ?
Cruzain noTriton: 16µM*; Cruzain Triton: 0%

What do the screens show for `CCOc1ccc(CN2C(=O)c3ccccc3Sc3ccc(C(=O)NC)cc32)cc1`?
Cruzain noTriton: inconclusive; Cruzain Triton: -6%

How did CNC(=O)c1ccccc1NC(=O)c1c(O)c2c([nH]c1=O)CCCC2 do in these assays?
Cruzain noTriton: inconclusive; Cruzain Triton: -1%

Results for O=C(OCC(=O)c1ccc(Cl)cc1Cl)c1ccc2c(c1)C(=O)N(c1cccc3ncccc13)C2=O ?
Cruzain noTriton: 20µM*; Cruzain Triton: 6%

What do the screens show for `Cc1ccc(CSc2nc(-c3cccs3)ccc2C#N)cc1`?
Cruzain noTriton: 25µM*; Cruzain Triton: -3%

What do the screens show for `CCC(=O)N1CCc2cc(Br)cc(S(=O)(=O)NCCc3cccc(C)c3)c21`?
Cruzain noTriton: -5%; Cruzain Triton: -4%

Results for Cc1cccc2sc(N(Cc3cccnc3)C(=O)c3ccco3)nc12 ?
Cruzain noTriton: 26%; Cruzain Triton: -8%

How did CN1/C(=C\C=N\NC(=O)c2ccc(O)cc2)C(C)(C)c2ccccc21 do in these assays?
Cruzain noTriton: 20µM*; Cruzain Triton: inconclusive

How did O=C(CSc1nnc(SCc2cccc3ccccc23)s1)N/N=C/C=C/c1ccccc1[N+](=O)[O-] do in these assays?
Cruzain noTriton: 10µM*; Cruzain Triton: -3%

How did Cc1ccc(NC(=O)c2oc3ccc(S(=O)(=O)N4CCCCC4)cc3c2C)cc1C do in these assays?
Cruzain noTriton: 6%; Cruzain Triton: 2%

How did COc1ccc(-n2c(C(C)n3nc(C)c([N+](=O)[O-])c3C)n[nH]c2=S)cc1 (stereo not given) do in these assays?
Cruzain noTriton: -3%; Cruzain Triton: -2%

Results for N#Cc1cnn2cc(-c3ncc(C(F)(F)F)cc3Cl)cnc12 ?
Cruzain noTriton: 1%; Cruzain Triton: 1%

What do the screens show for `Cc1ccc(C2C(=O)N(C3CCCCCC3)CC(=O)N2C(C)C)cc1` (stereo not given)?
Cruzain noTriton: 7%; Cruzain Triton: 0%

What do the screens show for `Cc1cc(C)cc(NC(=O)COc2ccc3c(C)c(Cc4ccccc4)c(=O)oc3c2)c1`?
Cruzain noTriton: inconclusive; Cruzain Triton: -6%

Results for Cc1ccc(-n2c(C)cc(/C=C3/C(=N)N4C(c5ccccc5)=CSC4=NC3=O)c2C)cc1 ?
Cruzain noTriton: 6.3µM*; Cruzain Triton: 1%

Results for N#Cc1ccc(-n2c(-c3ccccc3)nnc2-c2ccccc2)cc1C#N ?
Cruzain noTriton: 20µM*; Cruzain Triton: -11%

What do the screens show for `CCC1CCCCN1C(=O)CSc1nc(-c2ccc(OC)cc2)cc(C(F)(F)F)n1` (stereo not given)?
Cruzain noTriton: 21%; Cruzain Triton: -12%

How did COc1cccc(CNC(=O)Cn2cc3c(n2)-c2c(oc(C(=O)N4CCOCC4)c2C)CC3)c1 do in these assays?
Cruzain noTriton: 6%; Cruzain Triton: 0%

How did CCOc1ccc2nc(NC3=NC(C)(C)C=C(C)N3)nc(C)c2c1 do in these assays?
Cruzain noTriton: 16µM*; Cruzain Triton: 28µM*

Results for Cc1ccccc1-c1ccc2ncnc(N(C)Cc3ccco3)c2c1 ?
Cruzain noTriton: 3%; Cruzain Triton: -2%

Results for CN(C)S(=O)(=O)c1cccc(-c2nn(-c3ccccc3)cc2/C=C2\SC(=S)NC2=O)c1 ?
Cruzain noTriton: 16%; Cruzain Triton: -13%

Results for O=C(CN1CCN(c2ccccc2)CC1)Nc1nnc(-c2ccccc2)s1 ?
Cruzain noTriton: -4%; Cruzain Triton: -4%

Results for O=C(Nc1nc(-c2ccc(Cl)s2)cs1)c1ccccc1 ?
Cruzain noTriton: -3%; Cruzain Triton: -1%

Results for CC(C)(C)OC(=O)NCCCCC1=CC2=CC(=O)C(C)(OC(=O)CCc3ccccc3)C(=O)C2=CO1 (stereo not given) ?
Cruzain noTriton: 2%; Cruzain Triton: 1%

Results for CN1/C(=C\C=Nc2ccccc2)C(C)(C)c2ccccc21 ?
Cruzain noTriton: -1%; Cruzain Triton: -4%

How did CCc1nc(NCC(C)C)c(C#N)c2c1COC(C)(C)C2 do in these assays?
Cruzain noTriton: -14%; Cruzain Triton: 11%

What do the screens show for `COc1ccc2cc3cc(C(=O)NCCN4CCN(Cc5ccccc5)CC4)oc3nc2c1`?
Cruzain noTriton: -30%; Cruzain Triton: inconclusive

How did CCOC(=O)c1c(NC(=S)Nc2cccc(C)c2)sc2c1CC(C)(C)SC2 do in these assays?
Cruzain noTriton: 20µM*; Cruzain Triton: -9%

How did Nc1ccc(-c2nc3ccc(-c4nc5ccc(N)cc5[nH]4)cc3[nH]2)cc1 do in these assays?
Cruzain noTriton: 25µM*; Cruzain Triton: 14µM*

Results for COc1cc(-c2cc(OC)c3c(C)oc(C)c3c(=O)c2)ccc1OC(=O)c1ccccc1Cl ?
Cruzain noTriton: 26%; Cruzain Triton: -21%

Results for COc1ccc(-c2nn(-c3ccccc3)cc2/C=N/NC(=O)c2ccc(Br)o2)cc1 ?
Cruzain noTriton: 25µM*; Cruzain Triton: 0%

How did CCOc1ccc(-c2nnc(SCC(=O)N(CC)c3cccc(C)c3)o2)cc1 do in these assays?
Cruzain noTriton: -14%; Cruzain Triton: -3%
